Screen size: about 310,000 compounds; about 14,000 (4.5%) showed an effect of 50% or more. The effect is printed as a negative number. Only a selection was taken, and strong results are over-represented in it overall.
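Further: peak tail current of the secondary pulse compared with the same well before compound.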

The target in the experiment is human ether-à-go-go-related gene (hERG) potassium channel (human, UniProt Q12809). The experiment is described as follows: primary screen, population patch clamp on CHO cells stably expressing hERG; higher = less effect of the substance.
human ether-à-go-go-related gene (hERG) potassium channel, sequence (Q12809 whole entry, looked up): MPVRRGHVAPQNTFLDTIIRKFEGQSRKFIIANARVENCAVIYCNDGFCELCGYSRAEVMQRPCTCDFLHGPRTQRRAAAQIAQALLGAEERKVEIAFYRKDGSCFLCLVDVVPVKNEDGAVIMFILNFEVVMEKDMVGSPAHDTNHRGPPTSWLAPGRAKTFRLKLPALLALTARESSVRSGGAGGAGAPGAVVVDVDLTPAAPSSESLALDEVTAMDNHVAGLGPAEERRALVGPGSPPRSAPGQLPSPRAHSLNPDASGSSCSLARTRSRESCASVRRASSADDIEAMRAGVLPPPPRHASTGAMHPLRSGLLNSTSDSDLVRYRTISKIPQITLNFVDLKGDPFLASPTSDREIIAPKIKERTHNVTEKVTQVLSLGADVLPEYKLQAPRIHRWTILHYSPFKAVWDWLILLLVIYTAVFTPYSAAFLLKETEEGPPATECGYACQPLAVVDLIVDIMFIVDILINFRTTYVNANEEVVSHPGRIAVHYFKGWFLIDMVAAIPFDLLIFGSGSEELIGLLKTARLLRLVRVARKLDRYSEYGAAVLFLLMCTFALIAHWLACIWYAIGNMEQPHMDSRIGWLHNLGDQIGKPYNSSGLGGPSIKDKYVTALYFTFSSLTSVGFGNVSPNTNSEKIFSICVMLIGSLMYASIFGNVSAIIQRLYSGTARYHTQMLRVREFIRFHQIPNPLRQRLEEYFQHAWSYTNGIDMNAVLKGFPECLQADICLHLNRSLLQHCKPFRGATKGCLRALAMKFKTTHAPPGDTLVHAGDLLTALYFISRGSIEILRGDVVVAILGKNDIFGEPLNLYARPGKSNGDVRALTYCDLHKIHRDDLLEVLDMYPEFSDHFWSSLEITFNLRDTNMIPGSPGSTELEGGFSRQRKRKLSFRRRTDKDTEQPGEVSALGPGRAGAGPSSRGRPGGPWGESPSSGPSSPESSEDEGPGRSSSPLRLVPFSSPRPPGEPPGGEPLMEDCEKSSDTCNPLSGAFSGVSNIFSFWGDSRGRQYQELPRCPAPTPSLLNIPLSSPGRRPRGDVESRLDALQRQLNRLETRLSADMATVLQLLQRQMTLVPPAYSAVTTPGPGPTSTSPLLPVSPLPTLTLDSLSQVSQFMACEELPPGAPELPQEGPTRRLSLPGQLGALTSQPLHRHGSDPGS
For the molecule `COc1ccc(C(=O)Nc2ccnn2C2CCN(Cc3cn(C)nc3C)CC2)cc1`, the “hERG current change (%, negative = inhibition) at 10uM” value is listed as 17.1%. Regarding `N=c1occ(C(=O)c2cc(F)ccc2O)cc1C(=O)NC1CCCCC1`, the “hERG current change (%, negative = inhibition) at 10uM” value turned out to be 0.995%. For `CN(CC(=O)Nc1ccccc1Br)C(=O)CCC1CCCC1`, the “hERG current change (%, negative = inhibition) at 10uM” value was determined as 9.57%. For the molecule `COc1ccc(C(C)(C)C)cc1NC(=O)COC(=O)c1nc2nccc(C)n2n1`, the “hERG current change (%, negative = inhibition) at 10uM” value was determined as 3.17%.

Turning to `O=C(CCS(=O)(=O)c1ccc(Br)s1)NC1CCCC1`, the “hERG current change (%, negative = inhibition) at 10uM” value stood at 6.05%.

Regarding `CC(=O)n1cc([C@H]2C=C(C(=O)N3CCN(Cc4ccc5c(c4)OCO5)CC3)O[C@@H](OCCCCO)C2)c2ccccc21`, the “hERG current change (%, negative = inhibition) at 10uM” value stood at -32.7%. For `COc1ccc(C2=NN(C(=O)CSc3nc(=O)n4ccc(C)cc4n3)C(c3ccc(C)cc3)C2)cc1` (stereo not shown) the value was 5.1%.

As to `Cc1cc(C)cc(NC(=S)N2CCC(N(C)CC3CCCO3)CC2)c1` (stereo not shown), the “hERG current change (%, negative = inhibition) at 10uM” value is given as -52%. As to `C=CCc1cccc(/C=N/NC(=O)c2ccccc2OC)c1O`, the “hERG current change (%, negative = inhibition) at 10uM” value is 14.1%.

Take `COc1ccc2c(c1)C(c1ccc([N+](=O)[O-])cc1)=NNC(c1ccco1)=N2`: the “hERG current change (%, negative = inhibition) at 10uM” value is given as -60%. On to `CCN(Cc1ccccc1)C(=O)C(C)OC(=O)c1cc(S(=O)(=O)Nc2c(C)n(C)n(-c3ccccc3)c2=O)ccc1C` (stereo not shown), for which the “hERG current change (%, negative = inhibition) at 10uM” value is given as -19.3%. Consider `Cc1cc(OC(C)C(=O)Nc2cccnc2)ccc1Cl` (stereo not shown), for which the “hERG current change (%, negative = inhibition) at 10uM” value is given as 2.05%.

Take `CC1(C(=O)N2CCC(CC3CC(c4cccc(Br)c4)=NO3)(C(=O)NCC3CCCCC3)CC2)CC1` (stereo not shown): the “hERG current change (%, negative = inhibition) at 10uM” value is -20.1%. Regarding `CC1CCc2[nH]c3ccc(C(=O)N(C)CC(=O)Nc4ccccc4C(F)(F)F)cc3c2C1` (stereo not shown), the “hERG current change (%, negative = inhibition) at 10uM” value stood at 4.13%.

For `C[C@H]1CN=C(N(C)C)N1CCc1ccccc1`, the “hERG current change (%, negative = inhibition) at 10uM” value was determined as 6.72%.

Regarding `COc1ccccc1N1CCN(CCCOc2ccc(F)cc2)CC1`, the “hERG current change (%, negative = inhibition) at 10uM” value is recorded as -71.8%. For `O=C(Nc1ccc([N+](=O)[O-])cc1)C1COc2ccccc2O1` (stereo not shown) the value was 0.793%.

Turning to `O=C(c1ccncc1)N1CCN(S(=O)(=O)c2ccc(F)cc2)CC1`, the “hERG current change (%, negative = inhibition) at 10uM” value turned out to be 15.2%.

Regarding `COc1ccccc1N(CC(=O)NC1CCCCC1)C(=O)CCC(=O)Nc1nccs1`, the “hERG current change (%, negative = inhibition) at 10uM” value is -2.17%. For `CCn1c(C)[n+](CC)c2ccc(C(=O)N(C)c3ccccc3)cc21.[I-]`, the “hERG current change (%, negative = inhibition) at 10uM” value is 37.4%. For `C[C@]12C[C@H](O)[C@H]3[C@@H](CCC4=CC(=O)CC[C@@]43C)[C@@H]1CC[C@@H]2C(=O)CO`, the “hERG current change (%, negative = inhibition) at 10uM” value is recorded as 0.529%. Under `C/C(=N\NC(=O)CNc1cccc2ccccc12)c1ccccc1` stands 10.2%; under `CCn1c2ccccc2c2cc(NC(=O)CSc3nnc(-c4ccc(OC)cc4)n3N)ccc21`, -10.9%. Consider `CCOC(=O)C1CCN(C(=O)CNC(=O)c2nn(-c3ccc(OC)c(Cl)c3)c(=O)c3ccccc23)CC1`, for which the “hERG current change (%, negative = inhibition) at 10uM” value is listed as -55%. For `COc1ccccc1CNC(=O)c1cc(C)nn1-c1ccccc1` the value was 1.87%; for `CC1CC(C)CN(S(=O)(=O)c2ccc(Oc3ccc([N+](=O)[O-])cc3)cc2)C1` (stereo not shown), -9.72%; for `CCn1c(=O)c2c(nc3n2CC(C)CN3CCc2ccccc2)n(C)c1=O` (stereo not shown), -72.6%. For the molecule `Cc1nn(CC(=O)N2CCN(C34CC5CC(CC(C5)C3)C4)CC2)c(C)c1[N+](=O)[O-]`, the “hERG current change (%, negative = inhibition) at 10uM” value is given as -1.7%. For `Cc1nnc(NC(=O)CSc2ccc(-c3ccccn3)nn2)s1` the value was 12.1%; for `Cn1ncc(Cl)c1C(=O)N/N=C/c1cccc(OC2CSC2)c1`, 8.77%; for `CC(=O)c1ccc(/C=C/c2nc3ccccc3n2C)o1`, -5.96%. In the case of `N/C(=N\OC(=O)COc1ccccc1)c1ccc(Cl)cc1`, the “hERG current change (%, negative = inhibition) at 10uM” value is on record as 2.9%. As for `CCOc1ccc(C(C)=O)cc1N1C(=O)C2C3C=CC(C3)C2C1=O` (stereo not shown), the “hERG current change (%, negative = inhibition) at 10uM” value was 8.85%. As to `OCCC1CN(Cc2cnc(N3CCCC3)s2)CCN1Cc1ccccc1` (stereo not shown), the “hERG current change (%, negative = inhibition) at 10uM” value was -0.21%. As to `S=C(Nc1ccc(Br)cc1)Nc1ccc2c(c1)OCCO2`, the “hERG current change (%, negative = inhibition) at 10uM” value was 20.5%.

Regarding `NNC(=O)c1oc2nc(-c3ccco3)cc(-c3ccco3)c2c1N`, the “hERG current change (%, negative = inhibition) at 10uM” value is recorded as -12.8%. On to `O=C(c1ccc(=O)oc1)N1CCC(C(O)(c2ccccc2)c2ccccc2)CC1`, for which the “hERG current change (%, negative = inhibition) at 10uM” value was -29.2%.

With `O=C(Nc1ncccc1Cl)C(Sc1ccccc1)c1ccccc1` (stereo not shown), the “hERG current change (%, negative = inhibition) at 10uM” value is recorded as 8.58%. For the molecule `C=CCNC(=O)CC1C(=O)NCCN1Cc1ccc(-c2ccccc2)cc1` (stereo not shown), the “hERG current change (%, negative = inhibition) at 10uM” value is on record as -7.59%. Turning to `COc1ccccc1NC(=O)CSc1ccc2nnc(-c3ccccn3)n2n1`, the “hERG current change (%, negative = inhibition) at 10uM” value is recorded as 0.136%. Regarding `Cc1cc(C)n(CC(O)COc2ccc(F)cc2)n1` (stereo not shown), the “hERG current change (%, negative = inhibition) at 10uM” value is recorded as 9.76%. As for `CC(NCc1ccccc1)C1COc2ccccc2O1` (stereo not shown), the “hERG current change (%, negative = inhibition) at 10uM” value is reported as 2.12%. For `C/C(=N\Nc1nc2ccccc2[nH]1)c1cccs1` the value was -19.2%. Consider `Cc1cnc(CN2CCc3c([nH]c4ccccc34)C2CC(C)C)[nH]1` (stereo not shown), for which the “hERG current change (%, negative = inhibition) at 10uM” value is -45.1%.

Take `CC(C(=O)Nc1ccc(C#N)cc1)N1CCN(C(=O)C2CC2)CC1` (stereo not shown): the “hERG current change (%, negative = inhibition) at 10uM” value is -61.2%. `C[n+]1ccccc1/C=N/O.[Cl-]`: the “hERG current change (%, negative = inhibition) at 10uM” value is 17.3%.

As for `Cl.O.Oc1ccc2c3c1O[C@H]1c4[nH]c5ccccc5c4C[C@@]4(O)C(C2)N(CC2CC2)CC[C@]314`, the “hERG current change (%, negative = inhibition) at 10uM” value is -55.4%. For the molecule `O=C(Nc1ccccc1N1CCCC1)C1CCN(C(=O)c2ccc(Cl)cc2)CC1`, the “hERG current change (%, negative = inhibition) at 10uM” value was -59.8%.

On to `Cc1cc(-c2ccccc2)nc2cc(C(=O)NCc3ccco3)nn12`, for which the “hERG current change (%, negative = inhibition) at 10uM” value is -55.9%.

Take `O=C(Nc1cc([N+](=O)[O-])ccc1N1CCOCC1)c1ccco1`: the “hERG current change (%, negative = inhibition) at 10uM” value is recorded as -25.6%. For `C[C@]12CC[C@@H](O)C[C@H]1CC[C@@H]1[C@@H]2CC[C@]2(C)C(=O)CC[C@@H]12` the value was -3.43%; for `C[C@]12CC[C@H](O)C[C@@H]1CC[C@@H]1[C@@H]2CC[C@]2(C)C(=O)CC[C@@H]12`, -58.3%. As to `CCCCOC(=O)c1ccc(NC(=O)C(=O)NCCN(C)C)cc1`, the “hERG current change (%, negative = inhibition) at 10uM” value was found to be -28.9%. On to `COC(=O)[C@@H]1C[C@@H]2CC[C@@H](O)C[C@@H]2N1Cc1ccc(N2CCN(C)CC2)cc1`, for which the “hERG current change (%, negative = inhibition) at 10uM” value is 9.87%. As for `COc1ccc(-c2cc(C)no2)cc1S(=O)(=O)N1CCN(c2ccccc2F)CC1`, the “hERG current change (%, negative = inhibition) at 10uM” value is listed as 3.36%.

These data come from PMC4336329 (PLoS ONE, 2015).
